Among all 310,000 compounds or so, about 14,000 (4.5%) showed an effect of 50% or more. The effect is printed as a negative number. For the sample, strong results were picked, then their nearest neighbours and some compounds at random.
Target: human ether-à-go-go-related gene (hERG) potassium channel (human, UniProt Q12809)
Test: primary screen, population patch clamp on CHO cells stably expressing hERG; higher = less effect of the substance
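Note: peak tail current of the secondary pulse compared with the same well before compound.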

human ether-à-go-go-related gene (hERG) potassium channel, sequence (Q12809 whole entry, looked up): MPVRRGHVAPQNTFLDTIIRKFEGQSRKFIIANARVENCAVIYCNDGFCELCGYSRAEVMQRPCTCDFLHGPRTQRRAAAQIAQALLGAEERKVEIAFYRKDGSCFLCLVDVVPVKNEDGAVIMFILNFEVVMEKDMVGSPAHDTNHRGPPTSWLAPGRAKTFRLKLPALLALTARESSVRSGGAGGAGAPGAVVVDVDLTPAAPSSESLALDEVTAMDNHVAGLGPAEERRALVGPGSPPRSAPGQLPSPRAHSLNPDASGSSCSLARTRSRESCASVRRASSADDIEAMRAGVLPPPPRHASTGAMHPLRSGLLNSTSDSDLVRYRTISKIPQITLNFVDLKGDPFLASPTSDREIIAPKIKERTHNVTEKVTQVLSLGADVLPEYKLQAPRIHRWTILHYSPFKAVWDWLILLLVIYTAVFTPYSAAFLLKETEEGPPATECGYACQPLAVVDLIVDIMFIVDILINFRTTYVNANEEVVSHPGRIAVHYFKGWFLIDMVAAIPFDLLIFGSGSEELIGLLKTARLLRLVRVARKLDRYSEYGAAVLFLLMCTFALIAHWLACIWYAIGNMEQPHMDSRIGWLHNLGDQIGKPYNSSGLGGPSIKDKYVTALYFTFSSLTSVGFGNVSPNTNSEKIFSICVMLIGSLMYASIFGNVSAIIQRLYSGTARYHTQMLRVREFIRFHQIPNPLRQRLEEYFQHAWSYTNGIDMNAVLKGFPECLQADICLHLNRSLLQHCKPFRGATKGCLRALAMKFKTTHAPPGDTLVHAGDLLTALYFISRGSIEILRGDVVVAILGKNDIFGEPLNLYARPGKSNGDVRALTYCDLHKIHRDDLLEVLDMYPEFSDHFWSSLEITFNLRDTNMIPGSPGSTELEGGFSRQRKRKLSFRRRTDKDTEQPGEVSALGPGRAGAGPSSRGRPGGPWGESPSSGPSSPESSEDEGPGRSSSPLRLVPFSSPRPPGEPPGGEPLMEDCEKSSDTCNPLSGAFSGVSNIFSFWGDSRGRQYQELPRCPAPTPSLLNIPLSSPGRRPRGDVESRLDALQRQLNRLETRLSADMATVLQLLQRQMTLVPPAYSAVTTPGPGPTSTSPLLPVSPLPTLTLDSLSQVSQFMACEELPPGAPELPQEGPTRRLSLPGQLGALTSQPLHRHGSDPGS

Compound | hERG current change (%, negative = inhibition) at 10uM
Cn1c(=O)n(C)c2cc(N3CCCCC3)c(NC(=O)c3cccc(Cl)c3)cc21 | 14.8%
O=C(CSc1nnc(Cn2nnc(-c3ccccc3)n2)n1-c1ccccc1)Nc1ccc(F)cc1 | 3.55%
COc1ccc(N2CCN(C(=O)c3ccc(NS(=O)(=O)c4ccc(F)c(F)c4)cc3)CC2)cc1 | -44.3%
CSc1ccc(CN2CCN(Cc3ccccc3)C(CCO)C2)cc1 (centres unmarked) | -56.8%
O=S(=O)(Nc1ccc(Cc2ccncc2)cc1)c1ccc(Cl)cc1 | 12.4%
CCOc1cc(C2NN=C(c3ccc(C)cc3)S2)ccc1O (centres unmarked) | 9.67%
CCOc1cc(CNC2CCCC2)c(Cl)cc1OCC(=O)Nc1ccccc1 | -67.8%
O=C(Nc1ccc(CN2CCCCC2)cc1)c1cc(Br)ccc1Cl | -20.3%
O=C(O)CCCCCNC(=O)CCn1cnc2ccccc2c1=O | 5.02%
CCN(CC)S(=O)(=O)c1ccc(N2CCCCC2)c(NC(=O)c2ccncc2)c1 | -29.5%
COC(=O)CCC(=O)OC1(C)C(=O)C2=CN(C3CCCC3)C(c3ccc(OC)cc3)=CC2=C(Br)C1=O (centres unmarked) | -52.6%
Brc1ccccc1OCCOc1cccc2cccnc12 | 14.1%
COc1ccccc1C(=O)Nc1ccc(OC(C)C(=O)N2CCOCC2)cc1 (centres unmarked) | 1.1%
COc1ccc(C(=O)N/N=C\C(C)=C\c2ccccc2)cc1OC | -61.4%
COc1ccc(NC(=O)Cn2c(=O)n(-c3ccccc3)c(=O)c3sccc32)c(OC)c1 | 0.835%
CCc1ccc(NC(=O)COc2cccc(-n3cnnn3)c2)cc1 | -68%
CCOC(=O)Nc1ccc2nc(N3CCCCCC3)sc2c1 | -50.6%
CCn1ccnc1CN(C)Cc1cn(-c2ccc(C)cc2)nc1-c1cccc(C)c1 | -28.1%
O=C(Nc1ccc(Cl)cc1C(=O)NCC1CCCO1)c1ccc(Cl)cc1Cl (centres unmarked) | -10.2%
CCOC(=O)N1CCN(C(=O)c2ccccc2CCc2ccccc2)CC1 | -59.1%
O=C(Nc1nc2ccccc2[nH]1)c1cccc(S(=O)(=O)N2CCOCC2)c1 | -8.91%
O=[N+]([O-])c1cccc(-c2c[n+]3c(n2-c2ccccc2)SCC3)c1.[Br-] | -42.3%
COc1ccc(CNc2c(CO)cnc3c2cnn3C)cc1 | -13%

Compound | hERG current change (%, negative = inhibition) at 10uM
C=CCSc1nc2ccccc2[nH]1 | 25%
Cc1sc2nc(CSc3ccccc3)nc(N3CCC(C(N)=O)CC3)c2c1C | -8.46%
O=C1NN(c2ccc(Br)cc2)C(=O)/C1=C\c1ccc(O)cc1O | 30.2%
CCC(CC)C(=O)Nc1ccc(Nc2ccccc2)cc1 | 8.32%
COc1cc(NC(=O)CSc2nc(=O)n(CCN3CCOCC3)c3c2CCCC3)cc(OC)c1 | -23.3%
CCC(CC)c1nnc(NC(=O)c2c(-c3ccccc3)noc2C)s1 | -9.78%
Cc1ccc(C(=O)NCC(=O)NCC(=O)OCC(=O)c2ccc(Br)cc2)cc1 | 7.3%
C=CCN1C(=O)C(CC(=O)O)SC1=Nc1c(C)n(C)n(-c2ccccc2)c1=O (centres unmarked) | 1.73%
CCn1c(SCC(=O)Nc2ccc(NC(=O)c3ccco3)c(OC)c2)nc2ccccc2c1=O | -20%
CCC(CC)C(=O)N1CC(=O)Nc2ccc(Br)cc2C1c1ccccc1 (centres unmarked) | -73.5%
O=C(CN(Cc1ccccc1)C(=O)CNS(=O)(=O)c1ccccc1)NCc1ccco1 | -0.255%
COc1nc(N=C(N)N)nc2c(C)cccc12 | -2.93%
COc1ccc(N2CCN(C(=O)CSc3nnc4n3C(C)(C)Cc3ccccc3-4)CC2)cc1 | -23.8%
Cc1cc(=O)[nH]c(N/N=C/C(C)c2ccccc2)n1 (centres unmarked) | 7.54%
COC(=O)c1ccc(N2CCN(S(=O)(=O)c3ccc(C)cc3)CC2)c([N+](=O)[O-])c1 | 4.78%
Cc1cccc(N2CCN(C(=O)C3COc4ccccc4O3)CC2)c1C (centres unmarked) | -17.4%
Cc1cc(NC(=O)CCC(=O)N(CC(=O)NC2CCCC2)c2cccc(F)c2)no1 | -3.17%
Cc1ccc(NC(=O)c2ccc(Cl)c(S(=O)(=O)N3CCCCCC3)c2)nc1 | -57.9%
O=C(NCCCn1ccnc1)/C(=C\c1ccco1)NC(=O)c1ccco1 | -35.3%
CCOc1ccc(-n2cnnn2)cc1S(=O)(=O)N1CCCCC1 | -10.1%
CN(Cc1ccon1)C(=O)CCc1nnc(Cc2ccc(-c3ccccc3)cc2)o1 | -20%
CC(C)NC(=O)COC(=O)c1ccc(Cl)c(S(N)(=O)=O)c1 | 18.6%
CCOc1ccc(N(CC(=O)NC2CCCCC2)C(=O)CCC(=O)Nc2nc(C)cs2)cc1 | -50.6%

Compound | hERG current change (%, negative = inhibition) at 10uM
O=c1[nH]c(CN2CCN(C/C=C/c3ccccc3)CC2)nc2cc(Cl)ccc12 | -106%
O=C(N/N=C/c1cccc([N+](=O)[O-])c1)C1CC(=O)N(c2ccc(Br)cc2)C1 (centres unmarked) | -46.6%
Cc1nc2ccccc2c(=O)n1/N=C/c1ccc(O)cc1 | 10.9%
CN1CCc2c(C#N)c(N3CCCCC3)nc(N3CCOCC3)c2C1 | -24.8%
Oc1ccccc1C1=Nc2ccccc2N=C(c2ccco2)C1 | -12.7%
Cc1ccc(OCCCCN2CCc3ccccc3C2)cc1.Cl | -34.9%
C[N+](C)(C)CCN(Cc1ccc(Cl)cc1)c1ccccn1.[I-] | -14.4%
COc1ccc(C2(C(=O)Nc3ccccc3)CCOCC2)cc1 | -14.2%
CC(C)(C)C(=O)CN1C(=O)NC2(CCCc3ccccc32)C1=O (centres unmarked) | 14%
Cc1noc(C)c1S(=O)(=O)N1CCC(C(=O)NC2CCN(Cc3ccccc3)CC2)CC1 | -25%
Cl.O=[N+]([O-])c1ccccc1OCCCN1CCc2ccccc2C1 | -49.7%
CCCN1CCN(CCCNC(=O)C2CCN(c3nnc(-n4cccc4)s3)CC2)CC1 | -14.4%
COC(=O)C1Cc2c([nH]c3ccccc23)C2(CCN(Cc3ccccc3)CC2)N1 (centres unmarked) | -68.2%
COc1ccc(CC(C)NCCC(c2ccccc2)c2ccccc2)cc1 (centres unmarked) | -71.5%
COCCN1C=C2C(=O)C(C)(OC(=O)C3CCCC3)C(=O)C=C2C=C1c1ccsc1 (centres unmarked) | -6.22%
O=C(O)c1ccc(CSc2nnc(-c3cccnc3)n2-c2ccc(Br)cc2)cc1 | 15.1%
CCn1c(CNC(=O)COc2ccc(C(C)C)cc2)nnc1SCC(=O)Nc1ccccc1C(C)C | -55.1%
CCCn1nc(C(=O)NCC2COc3ccccc3O2)c2ccccc2c1=O (centres unmarked) | -36.2%
COCCNC(=O)C(=O)c1c(-c2ccccc2)[nH]c2ccccc12 | 1.69%
Cc1ccc(NC2=Nc3ccccc3CS2)cc1 | 8.04%
Cn1c(CC(=O)Nc2ccccc2F)nnc1SCC(=O)Nc1nccs1 | 18.6%
CN(Cc1ccccn1)C(=O)C1CCC(=O)N(CCc2ccc(Cl)cc2)C1 (centres unmarked) | -53.1%
O=C1c2ccccc2S(=O)(=O)c2cc(C(=O)N3CCN(c4ccc(Cl)cn4)CC3)ccc21 | -33.1%

Compound | hERG current change (%, negative = inhibition) at 10uM
COc1cc(OC)c(OC)cc1CN1CCCC(C(=O)N2CCCCC2)C1.O=C(O)C(=O)O (centres unmarked) | -1.45%
Cc1cc(C(=O)N2CCCC(N3CCN(c4cccc(C(F)(F)F)c4)CC3)C2)n[nH]1 (centres unmarked) | -53.2%
O=C(NC1CC2CCC1C2)C1CCN(S(=O)(=O)c2ccc(-c3nn[nH]n3)cc2)CC1 (centres unmarked) | 14.4%
CN(C(=O)CSc1nc2c(cnn2-c2ccccc2)c(=O)[nH]1)C1CCS(=O)(=O)C1 (centres unmarked) | 16.1%
FC(F)(F)c1cccc(CN2CCCCCC2)c1 | 2.33%
COc1ccc(C(=O)OCC(=O)c2ccc(C3CCCCC3)cc2)cc1 | 5.66%
Cc1ccc(NC(=O)COC(=O)COc2cccc3c2OC(C)(C)C3)cc1C | -13.9%
CCCn1c(N)[n+](CC(=O)c2ccco2)c2ccccc21.[Br-] | -11.1%
O=C(O)C(=O)O.O=[N+]([O-])c1ccc(N2CCN(Cc3ccc([N+](=O)[O-])o3)CC2)cc1 | -71.1%
CC1=C(C(=O)Nc2ccccc2)C(c2ccc(O)cc2)N2C(=O)CSC2=N1 (centres unmarked) | 3.47%
CCCCn1c(=O)[nH]c(=O)c2c1nc(-c1ccc(-c3ccc(F)cc3)o1)n2C | -55%
Cc1nc(-c2ccccc2)sc1C1(C)CC(c2ccccc2F)=NO1 (centres unmarked) | 1.13%
C[n+]1cn(Cc2cc(Cl)ccc2OC(F)F)c2ccccc21.[Br-] | 2.96%
O=C(O)c1nn2c(C(F)(F)F)cc(-c3cccs3)nc2c1Cl | 1.4%
Cc1ccc(C(=O)N/C(=C\c2cn(C)c3ccccc23)C(=O)NCCCn2ccnc2)cc1 | -7.74%
O=C(NCc1ccccc1)Nc1cccn(Cc2ccccc2)c1=O | 10.4%
O=c1ccc2cc(S(=O)(=O)N3CCOCC3)ccc2o1 | 4.83%
CN(C)CCCNC(=O)/C=C/c1ccc(OCc2c(F)cccc2Cl)cc1 | -67%
O=C(COc1ccc(Br)cc1)N(Cc1cccs1)C1CCS(=O)(=O)C1 (centres unmarked) | -51.7%
Cc1ccc(CC(=O)N2CCN(C)CC2)cc1 | 18.1%

Reference: PMC4336329 (PLoS ONE, 2015)
